Source: PubChem
CHO-K1 Ca ag: counter-screen for M1 agonists: effect in parental CHO-K1 cells; activation, % at 3 µM; AID 602248; 360,000 tested, 0.48% active; Fluo-8 calcium fluorescence; scaled to maximal ATP response, vehicle zero; in the data active = activation above about 15%;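 note: untransfected CHO-K1 host cells lacking M1 receptor as counterscreen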
M1 PAM parental: counter-screen for M1 PAMs: effect in parental CHO-K1 cells. 360,000 tested, 0.02% active. activation, % at 3 µM. ATP EC20, Fluo-8 calcium fluorescence; 0% at ATP EC20, 100% at ATP max. AID 602247;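 active = activation above the run cutoff, the mean activation of all test compounds plus 3 SD, cut at about 40% in these data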;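 note: peak over basal fluorescence ratio in a 140 s read after ATP addition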
CHRM1 agonist: agonists of human M1 muscarinic receptor | P11229 | CHO-K1 hM1, Fluo-8 calcium fluorescence, agonist mode; 0% DMSO, 100% acetylcholine EC100 | activation, % at 3 µM | 360,000 tested, 0.33% active;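 active = activation above the run's mean compound activation plus 3 SD, cut at about 16% in these data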;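 note: peak over basal fluorescence ratio within a 140 s kinetic read after compound addition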
Target sequence (P11229 whole entry, looked up): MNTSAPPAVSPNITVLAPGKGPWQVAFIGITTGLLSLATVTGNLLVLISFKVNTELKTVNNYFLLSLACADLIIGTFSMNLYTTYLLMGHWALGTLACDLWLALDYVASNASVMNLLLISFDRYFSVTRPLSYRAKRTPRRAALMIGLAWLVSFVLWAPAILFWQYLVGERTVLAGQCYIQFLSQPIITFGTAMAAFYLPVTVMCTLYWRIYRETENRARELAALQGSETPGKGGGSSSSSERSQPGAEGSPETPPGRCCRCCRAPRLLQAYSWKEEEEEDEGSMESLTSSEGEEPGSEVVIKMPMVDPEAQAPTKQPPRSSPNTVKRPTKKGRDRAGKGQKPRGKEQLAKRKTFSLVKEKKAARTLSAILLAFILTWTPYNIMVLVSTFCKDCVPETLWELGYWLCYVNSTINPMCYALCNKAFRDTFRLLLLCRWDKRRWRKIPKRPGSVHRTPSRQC
M1 antag: blocks human M1 muscarinic receptor; P11229; CHO-K1 hM1, Fluo-8 calcium fluorescence, ACh EC80 antagonist; inhibition, % at 3 µM; 360,000 tested, 1.3% active;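 active = percent inhibition above its own plate's cutoff, namely the mean of that plate's compound wells plus 3 SD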;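 note: peak over basal fluorescence ratio during 140 s after agonist addition; 0% = ACh EC80 plus DMSO and 100% = DMSO alone without agonist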
M1 PAM: human CHRM1 positive allosteric modulation. AID 588819. 360,000 tested, 0.088% active. P11229. activation, % at 3 µM. CHO-K1 hM1, Fluo-8 calcium fluorescence, ACh EC20; 0% = ACh EC20, 100% = maximal ACh; in the data active = activation above about 19%, passing the limit was not always enough
CHO-K1 Ca antag: counter-screen for M1 antagonists: effect in parental CHO-K1 cells. ATP-induced calcium, Fluo-8 fluorescence. inhibition, % at 3 µM. 360,000 tested, 0.6% active;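 active = inhibition above a per-plate cutoff, the plate's mean sample inhibition plus 3 SD, cut at about 24% in these data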;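 note: 0% = DMSO plus EC80 ATP and 100% = DMSO alone without ATP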
Active calls of the source: *. In the library only some 2.4% were active in any assay of this set; here they are far more common.

`CCc1nn(C(C)C(=O)NCCN2CCN(c3cccc(C)c3C)CC2)c(=O)c2cc3occc3n12` (configuration not stated) gave CHO-K1 Ca ag 2, M1 PAM parental 25, CHRM1 agonist -2, M1 antag -13, M1 PAM 6 and CHO-K1 Ca antag -2.
Screening S=C(Nc1ccc(Cl)c(Cl)c1)NC1CCCCC1 returned CHO-K1 Ca ag 23*, M1 PAM parental 2, CHRM1 agonist -4, M1 antag 44*, M1 PAM -29 and CHO-K1 Ca antag 13.
Screening CCOc1ccc(NC(=S)N2CCC(C(=O)c3ccc(OC)cc3)CC2)cc1 returned CHO-K1 Ca ag 1, M1 PAM parental 15, CHRM1 agonist 0, M1 antag -30, M1 PAM 29* and CHO-K1 Ca antag -12.
Screening Cc1ccc(O)c([C@H](CCN(C(C)C)C(C)C)c2ccccc2)c1 returned CHO-K1 Ca ag 0, M1 PAM parental -5, CHRM1 agonist -8, M1 antag 100*, M1 PAM -27 and CHO-K1 Ca antag 8.
`COc1cccc(-c2ccc3nccn3c2)c1` gave CHO-K1 Ca ag 0, M1 PAM parental -14, CHRM1 agonist -9, M1 antag 23, M1 PAM -9 and CHO-K1 Ca antag 28*.
For Cc1nc(CN2CCCCC2)c(O)c(=O)[nH]1 the results were CHO-K1 Ca ag 0, M1 PAM parental 19, CHRM1 agonist 0, M1 antag -18, M1 PAM 11 and CHO-K1 Ca antag -13.
Screening CCCN(CCC)C(=O)CC(c1ccccc1)c1ccc(C)cc1O (configuration not stated) returned CHO-K1 Ca ag -1, M1 PAM parental 6, CHRM1 agonist -10, M1 antag 1, M1 PAM -2 and CHO-K1 Ca antag -17.
COC(=O)[C@H](Cc1c[nH]c2ccccc12)NC(=O)Cc1c[nH]c2ccccc12 was read as CHO-K1 Ca ag 13, M1 PAM parental 8, CHRM1 agonist 2, M1 antag -8, M1 PAM 4 and CHO-K1 Ca antag -6.
`CSc1ncnc2c1ncn2CCCN1CCN(c2ncccn2)CC1` gave CHO-K1 Ca ag 1, M1 PAM parental -10, CHRM1 agonist -9, M1 antag 31*, M1 PAM -16 and CHO-K1 Ca antag -1.
For CN(C)c1ccc2nc3c(=O)[nH]c(=O)nc-3n(CC(O)C(O)C(O)CO)c2c1 (configuration not stated) the results were CHO-K1 Ca ag 10, M1 PAM parental -9, CHRM1 agonist 18*, M1 antag 15, M1 PAM -5 and CHO-K1 Ca antag -2.
For Cn1c(=O)c(NCCO)c2c3c(cccc31)C(=O)c1ccccc1-2 the results were CHO-K1 Ca ag 34*, M1 PAM parental -3, CHRM1 agonist 70*, M1 antag 6, M1 PAM -16 and CHO-K1 Ca antag 18.
For CCN(CC)c1ccc(/C=C(/C#N)c2nc3ccc(C)cc3[nH]2)c(OC(C)C)c1 the results were CHO-K1 Ca ag 39*, M1 PAM parental -14, CHRM1 agonist 31*, M1 antag 52*, M1 PAM -25 and CHO-K1 Ca antag 50*.
CC1CC(C)(C)OC(C[N+]2(C)CCCCC2)O1 (configuration not stated) was read as CHO-K1 Ca ag 2, M1 PAM parental 25, CHRM1 agonist -6, M1 antag 35*, M1 PAM -15 and CHO-K1 Ca antag -13.
`CC(=O)NCCn1c(C)cc2ccccc21` gave CHO-K1 Ca ag 0, M1 PAM parental 16, CHRM1 agonist -1, M1 antag -14, M1 PAM 6 and CHO-K1 Ca antag -2.
Screening Cn1cncc1C#Cc1c(C=O)n(C)c2ccccc12 returned CHO-K1 Ca ag -1, M1 PAM parental 6, CHRM1 agonist -5, M1 antag -4, M1 PAM 8 and CHO-K1 Ca antag -8.
`CC#CC[N+](C)(C)CCCCCCCCCC` gave CHO-K1 Ca ag 1, M1 PAM parental -1, CHRM1 agonist -8, M1 antag 57*, M1 PAM -19 and CHO-K1 Ca antag 4.
Nc1ccccc1C(=O)N1CCC(O)(c2ccc(Cl)cc2)CC1 was read as CHO-K1 Ca ag 6, M1 PAM parental 25, CHRM1 agonist 0, M1 antag -16, M1 PAM 8 and CHO-K1 Ca antag -9.
Screening Cc1ccc(-c2cc(C(=O)NCc3cccs3)no2)cc1 returned CHO-K1 Ca ag 0, M1 PAM parental 7, CHRM1 agonist -6, M1 antag 2, M1 PAM 1 and CHO-K1 Ca antag -3.
Screening O=C(OCc1nc2ccccc2[n+]([O-])c1C(=O)c1ccccc1)c1ccco1 returned CHO-K1 Ca ag 1, M1 PAM parental -19, CHRM1 agonist -1, M1 antag 14, M1 PAM -7 and CHO-K1 Ca antag 24*.
COC(=O)CC1(C(=O)OC)Oc2ccccc2C(=O)N1c1ccc(F)cc1F (configuration not stated) was read as CHO-K1 Ca ag 1, M1 PAM parental 16, CHRM1 agonist -2, M1 antag 2, M1 PAM 11 and CHO-K1 Ca antag -3.
`Cc1cc(C)c(OCC(=O)Nc2ccc(N3CCOCC3)cc2)c(Br)c1` gave CHO-K1 Ca ag 1, M1 PAM parental -9, CHRM1 agonist -5, M1 antag -10, M1 PAM 5 and CHO-K1 Ca antag -1.
Screening CC1CCN(CCCCOc2ccc(C(=O)c3ccccc3)cc2)CC1 returned CHO-K1 Ca ag 1, M1 PAM parental 11, CHRM1 agonist -3, M1 antag 55*, M1 PAM -24 and CHO-K1 Ca antag -5.
CCOC(=O)/C(CCC[N+](C)(CC)CC)=N\O was read as CHO-K1 Ca ag 0, M1 PAM parental 6, CHRM1 agonist -12, M1 antag 91*, M1 PAM -26 and CHO-K1 Ca antag 0.
COc1cccc(C(=O)OC2CCN(C)CC2)c1 was read as CHO-K1 Ca ag -1, M1 PAM parental -14, CHRM1 agonist -10, M1 antag 10, M1 PAM -9 and CHO-K1 Ca antag 29*.
For OC(COc1ccc2c(c1)OCO2)CN1CCN(c2ccc(F)cc2)CC1 (configuration not stated) the results were CHO-K1 Ca ag 0, M1 PAM parental 10, CHRM1 agonist -7, M1 antag -4, M1 PAM 10 and CHO-K1 Ca antag -3.
For COc1ccc(-c2c[n+]3c(n2-c2ccccc2)SCC3)cc1OC the results were CHO-K1 Ca ag 1, M1 PAM parental 10, CHRM1 agonist -8, M1 antag -3, M1 PAM 5 and CHO-K1 Ca antag -9.
`O=C(CCS(=O)(=O)c1ccc(Br)cc1)NCc1cccs1` gave CHO-K1 Ca ag 0, M1 PAM parental 11, CHRM1 agonist -2, M1 antag -36, M1 PAM 1 and CHO-K1 Ca antag -4.
